According to PubChem BioAssay (NCATS):
Inconclusive results are not listed. Entries that show only a call come without a potency. The source made the active and inactive calls. Unless noted, calls come from the whole dose curve.

How the values were obtained:
[1] = qHTS for Inhibitors of the Functional Ribonucleoprotein Complex (vRNP) of Lassa (LASV) Arenavirus: LASV Primary Screen - GLuc reporter signal (AID 1347082; calls by dose curve; tested in HEK293 reporter line; note: nearly all actives have a fitted effect of over 60% in size; note: potency is the fitted concentration of half-maximal effect)
[2] = qHTS for Inhibitors of the Functional Ribonucleoprotein Complex (vRNP) of Lassa (LASV) Arenavirus: Viability assay - alamar blue signal for LASV Primary Screen (AID 1347083; calls by dose curve; tested in HEK293 reporter line; note: nearly all actives have a fitted effect of over 80% in size; note: potency is the fitted concentration of half-maximal effect)
[3] = qHTS for Inhibitors of the Functional Ribonucleoprotein Complex (vRNP) of Lymphocytic Choriomeningitis Arenaviruses (LCMV): Viability assay - alamar blue signal for LCMV Primary Screen (AID 1347085; calls by dose curve; tested in HEK293 reporter line; note: nearly all actives have a fitted effect of over 80% in size; note: potency is the fitted concentration of half-maximal effect)
[4] = target: Nucleoprotein (Lymphocytic choriomeningitis virus (strain Armstrong)) (UniProt P09992); test: qHTS for Inhibitors of the Functional Ribonucleoprotein Complex (vRNP) of Lymphocytic Choriomeningitis Arenaviruses (LCMV): LCMV Primary Screen - GLuc reporter signal (AID 1347086); note: nearly all actives have a fitted effect of over 70% in size; note: potency is the fitted concentration of half-maximal effect
Nucleoprotein (Lymphocytic choriomeningitis virus (strain Armstrong)), sequence (P09992 whole entry, looked up): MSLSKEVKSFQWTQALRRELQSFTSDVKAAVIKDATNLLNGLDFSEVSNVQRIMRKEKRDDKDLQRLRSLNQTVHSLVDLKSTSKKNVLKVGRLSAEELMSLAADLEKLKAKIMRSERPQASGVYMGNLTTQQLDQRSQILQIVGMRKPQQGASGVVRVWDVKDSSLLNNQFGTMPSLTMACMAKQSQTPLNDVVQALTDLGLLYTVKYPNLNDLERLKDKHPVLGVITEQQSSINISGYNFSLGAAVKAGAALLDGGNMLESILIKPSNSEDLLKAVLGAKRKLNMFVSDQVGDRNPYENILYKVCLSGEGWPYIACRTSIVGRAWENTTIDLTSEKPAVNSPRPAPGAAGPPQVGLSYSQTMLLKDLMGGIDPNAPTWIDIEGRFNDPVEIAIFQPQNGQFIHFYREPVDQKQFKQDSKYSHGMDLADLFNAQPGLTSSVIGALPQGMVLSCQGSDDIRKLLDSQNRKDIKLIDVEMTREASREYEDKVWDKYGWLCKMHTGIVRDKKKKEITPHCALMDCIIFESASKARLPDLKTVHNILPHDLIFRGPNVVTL

CRL-7250 = normal cell line; test: qHTS assay to identify novel small-molecules to repurpose for Merkel cell carcinoma treatment (AID 1296009; active = well fitted curve in the direction sought with a large enough effect; an effect the other way counts as inactive or inconclusive; note: nearly all actives have a fitted effect of over 60% in size); details: MCC and control cell lines, CellTiter-Glo viability, 72 h; series mostly up to 92 µM
Method in brief: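 Viability readout: ATP luminescence (CellTiter-Glo) after 72 hr drug exposure at 37 degree celsius. Dose-response format was 8 points for NPC and 11 points for MIPE; data normalized to in-plate controls.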

[5] = Cytotoxicity counterscreen for inhibitors of SARS-CoV-2 cell entry (AID 1645845); note: nearly all actives have a fitted effect of over 50% in size; note: potency is the fitted concentration of half-maximal effect
Method in brief: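 After a 15 min room-temperature ATPLite 1step step, luminescence reflected ATP remaining in HEK293-ACE2 cells exposed to compound for 1 h plus 48 h at 37 C, with percent activity set by cell and no-cell controls.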

[6] = Primary qHTS for inhibitors of SARS-S pseudo-typed particle cell entry (AID 1479145); note: nearly all actives have a fitted effect of over 45% in size
[7] = Primary qHTS for Huh7 cytotoxicity: counterscreen for inhibitors of MERS-S pseudotyped particle cell entry (AID 1479147); details: outcome: dose series up to 57.1 µM unless noted
[8] = Primary qHTS for inhibitors of MERS-S pseudo-typed particle cell entry (AID 1479149); note: nearly all actives have a fitted effect of over 60% in size
[9] = Primary qHTS for Vero E6 cytotoxicity: counterscreen for inhibitors of SARS-S pseudo-typed particle cell entry (AID 1479150); details: outcome: dose series up to 57.1 µM unless noted
[10] = Primary qHTS to identify inhibitors of SARS-CoV-2 cell entry (AID 1645846); details: activity change, negative = inhibition: at 57.1 µM (top of the series) unless noted; note: nearly all actives have a fitted effect of over 45% in size
Method in brief: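 Entry measured by luciferase signal 48 h after adding SARS-CoV-2-S pseudotyped MLV particles to HEK293-ACE2 cells preincubated 1 h with compounds. Normalisation: bald particles and spike particles.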

[11] = Inducers of the Endoplasmic Reticulum Stress Response (ERSR) in human glioma: Validation (AID 504836; active = well fitted curve in the direction sought with a large enough effect; an effect the other way counts as inactive or inconclusive)
Method in brief: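 Stably transfected U87-MG human glioma cells carrying a GRP78-based luminescent sensor were seeded at 1000 cells/well, pin-dosed with compounds and incubated 16 h. Luciferase reagent was then added, and end-point luminescence was read after 10 min at room temperature.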

## CN(C1CCc2c(c3ccccc3n2CC(=O)O)C1)S(=O)(=O)c1ccc(F)cc1 (stereo unspecified)
[1]
  Potency: inactive
[2]
  Potency: inactive
[3]
  Potency: inactive
[4]
  Potency: inactive
CRL-7250
  Potency: inactive

## CC(C)(C)[C@H](NC(=O)c1ccc(N)c(Cl)c1)C(=O)N1CCC[C@@H]1C(=O)N[C@H](C#N)CC(=O)O
[1]
  activity change, negative = inhibition: -4.12% [at 5.82 µM] (inactive)
[2]
  activity change, negative = reduced viability: 2.61% [at 5.82 µM] (inactive)
[3]
  activity change, negative = lower viability: 8.73% [at 5.82 µM] (inactive)
[4]
  activity change, negative = inhibition: 63.3% [at 5.82 µM] (inactive)
CRL-7250
  outcome: inactive [at 4.96 µM]

## COC(=O)N1CCN(Cc2cccc(NC(=O)Nc3ccc(C)nc3)c2F)CC1
[1]
  Potency: inactive
[2]
  Potency: inactive
[3]
  Potency: inactive
[4]
  Potency: inactive
[5]
  Potency: inactive
CRL-7250
  Potency: inactive

## CCCCCCCCCC(=O)N[C@@H](Cc1c[nH]c2ccccc12)C(=O)N[C@H](CC(N)=O)C(=O)N[C@@H](CC(=O)O)C(=O)N[C@@H]1C(=O)NCC(=O)N[C@@H](CCCN)C(=O)N[C@@H](CC(=O)O)C(=O)N[C@H](C)C(=O)N[C@@H](CC(=O)O)C(=O)NCC(=O)N[C@H](CO)C(=O)N[C@@H]([C@@H](C)CC(=O)O)C(=O)N[C@@H](CC(=O)c2ccccc2N)C(=O)O[C@@H]1C
[1]
  Potency: inactive
[2]
  Potency: inactive
[3]
  Potency: inactive
[4]
  Potency: inactive
[6]
  Potency: inactive
[7]
  outcome: inactive [at 26.4 µM]
[8]
  Potency: inactive
[9]
  outcome: inactive
[5]
  Potency: inactive
[10]
  Potency: inactive
  activity change, negative = inhibition: -32.9% [at 27.1 µM]
CRL-7250
  Potency: inactive

## O=C(O)CCC=CCC[C@@H]1[C@H](N2CCCCC2)[C@@H](O)C[C@@H]1OCc1ccc(-c2ccccc2)cc1
[1]
  Potency: inactive
[2]
  Potency: inactive
[3]
  Potency: inactive
[4]
  Potency: inactive
[7]
  outcome: inactive
[8]
  Potency: inactive
[9]
  outcome: inactive
[5]
  Potency: inactive
CRL-7250
  Potency: inactive

## Cc1ccc(C2=Nc3ccc(Cl)cc3OC2)cc1
[1]
  Potency: inactive
[2]
  Potency: inactive
[3]
  Potency: inactive
[4]
  Potency: inactive
[5]
  Potency: inactive
CRL-7250
  Potency: inactive

## Cc1ccc(Nc2cc(-c3cccc(N4C(=O)c5ccccc5C4=O)c3)ncn2)cc1NS(C)(=O)=O
[1]
  Potency: inactive
[2]
  Potency: inactive
[3]
  Potency: inactive
[4]
  Potency: inactive
[5]
  Potency: 31.6 µM (active)
CRL-7250
  Potency: inactive

## O=C(NC1CCOCC1)c1ccc(-c2cc(-c3cn[nH]c3-c3ccccn3)ccn2)cc1
[1]
  Potency: inactive
[2]
  Potency: inactive
[3]
  Potency: inactive
[4]
  Potency: inactive
[5]
  Potency: inactive
[10]
  activity change, negative = inhibition: -3.94%
CRL-7250
  Potency: inactive

## C=CC[N+]1([C@H]2C[C@H]3[C@@H]4CC[C@H]5C[C@H](O)[C@@H](N6CCOCC6)C[C@]5(C)[C@@H]4CC[C@]3(C)[C@H]2OC(C)=O)CCCC1
[1]
  Potency: inactive
[2]
  Potency: inactive
[3]
  Potency: inactive
[4]
  Potency: inactive
CRL-7250
  Potency: inactive

## NC1CCC(Nc2nc(Nc3ccc(C(=O)N4CCCCC4)cc3)c3ncn(-c4cccc(F)c4)c3n2)CC1 (stereo unspecified)
[1]
  Potency: inactive
[2]
  Potency: inactive
[3]
  Potency: inactive
[4]
  Potency: inactive
CRL-7250
  Potency: inactive

## CN1C(C(=O)Nc2ccccn2)=C(O)c2sc(Cl)cc2S1(=O)=O
[1]
  Potency: 24.3 µM (active)
[2]
  Potency: 15.3 µM (active)
[3]
  Potency: 24.3 µM (active)
[4]
  Potency: 15.3 µM (active)
[6]
  Potency: inactive
[7]
  outcome: inactive
[8]
  Potency: inactive
[9]
  outcome: inactive
[5]
  Potency: inactive
CRL-7250
  Potency: inactive

## OC(CCN1CCCCC1)(c1ccccc1)C1CCCCC1 (stereo unspecified)
[11]
  outcome: inactive
[1]
  Potency: inactive
[2]
  Potency: inactive
[3]
  Potency: inactive
[4]
  Potency: inactive
[7]
  outcome: inactive
[9]
  outcome: inactive
[5]
  Potency: inactive
CRL-7250
  Potency: inactive

## COc1ccc([C@@H]2CNC(=O)C2)cc1OC1CCCC1
[1]
  Potency: inactive
[2]
  Potency: 2.73 µM (active)
[3]
  Potency: 3.43 µM (active)
[4]
  Potency: inactive
[5]
  Potency: inactive
[10]
  activity change, negative = inhibition: 2.39%
CRL-7250
  Potency: inactive

## COC1=C(OC)C(=O)C(CC=C(C)CCC=C(C)CCC=C(C)CCC=C(C)CCC=C(C)CCC=C(C)CCC=C(C)CCC=C(C)CCC=C(C)CCC=C(C)C)=C(C)C1=O
[1]
  Potency: inactive
[2]
  Potency: inactive
[3]
  Potency: inactive
[4]
  Potency: inactive
[6]
  outcome: inactive [at 5.34 µM]
[7]
  outcome: inactive [at 5.34 µM]
[8]
  outcome: inactive [at 5.34 µM]
[9]
  outcome: inactive [at 5.34 µM]
[5]
  outcome: inactive [at 5.25 µM]
[10]
  outcome: inactive [at 5.25 µM]
CRL-7250
  Potency: inactive

## Cc1cnc(Nc2cccc(CN3CCOCC3)c2)nc1Nc1cccc(S(=O)(=O)NC(C)(C)C)c1
[1]
  Potency: inactive
[2]
  Potency: inactive
[3]
  Potency: inactive
[4]
  Potency: inactive
[5]
  Potency: inactive
CRL-7250
  Potency: inactive

## Clc1cccc(-n2nnnc2NCc2ccccc2Oc2ccccn2)c1Cl
[1]
  Potency: inactive
[2]
  Potency: inactive
[3]
  Potency: inactive
[4]
  Potency: inactive
CRL-7250
  Potency: inactive

## CN(C)CCOc1ccc(-c2nc(-c3ccc4c(c3)CCC4=NO)c(-c3ccncc3)[nH]2)cc1
[1]
  Potency: inactive
[2]
  Potency: inactive
[3]
  Potency: inactive
[4]
  Potency: inactive
CRL-7250
  Potency: inactive

## CCCCCCCCCCCCCCCCCCCCCCO
[1]
  Potency: inactive
[2]
  Potency: inactive
[3]
  Potency: inactive
[4]
  Potency: inactive
[6]
  outcome: inactive [at 0.573 µM]
[7]
  outcome: inactive [at 0.573 µM]
[8]
  outcome: inactive [at 0.573 µM]
[9]
  activity change, negative = cytotoxicity: 2.8% [at 0.573 µM] (inactive)
[5]
  Potency: inactive
[10]
  activity change, negative = inhibition: -17.8% [at 27.1 µM]
  outcome: inactive [at 0.702 µM]
CRL-7250
  Potency: inactive
